Gal4-VP16 FLuc – VP16 counterscreen qHTS for inhibitors of ROR gamma transcriptional activity | Potency, µM (doses to about 53.6 µM), for the others: at the highest dose activity, negative = inhibition, most hits filed as inhibitors | AID 2546, 2010 | Drosophila S2 Gal4-VP16 UAS-luciferase, luminescence, 20 h | hit rate 3.5% among 310,000;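 note: Gal4-VP16 expression switched on by copper sulfate through the metallothionein promoter; potency is the fitted concentration of half-maximal effect; nearly all actives have a fitted effect of over 50% in size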
ELG1 repair inh – qHTS screen for small molecules that inhibit ELG1-dependent DNA repair in human embryonic kidney (HEK293T) cells expressing luciferase-tagged ELG1. AID 504467, 2011. Potency, µM (highest dose often 46.1 µM), without a hit: at the highest dose activity change, negative = inhibition, hits mostly inhibitors. hit rate 2.3% among 330,000. HEK293T ELG1-luciferase reporter, luminescence, 16 h; DNA damage induced by 5-fluorouridine; note: potency is the fitted concentration of half-maximal effect; nearly all actives have a fitted effect of over 55% in size
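5-Fluorouridine DNA damage + compound/DMSO, 2,000 cells/well, 16 h, 37 °C/5% CO2. ONE-Glo, 30 min RT, luminescence. Readout = decrease in reporter signal.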
RORgamma inh – qHTS for inhibitors of ROR gamma transcriptional activity; Potency, µM (series often up to 53.6 µM), for inactives: at the highest dose activity change, negative = inhibition, actives largely listed as inhibitors; Nuclear receptor ROR-gamma (Mus musculus), P51450; Drosophila S2 Gal4-RORgamma UAS-luciferase reporter, 20 h; hit rate 5.4% among 310,000; note: potency is the fitted concentration of half-maximal effect; nearly all actives have a fitted effect of over 60% in size
Target sequence (P51450 whole entry, looked up, the tested form may be a part): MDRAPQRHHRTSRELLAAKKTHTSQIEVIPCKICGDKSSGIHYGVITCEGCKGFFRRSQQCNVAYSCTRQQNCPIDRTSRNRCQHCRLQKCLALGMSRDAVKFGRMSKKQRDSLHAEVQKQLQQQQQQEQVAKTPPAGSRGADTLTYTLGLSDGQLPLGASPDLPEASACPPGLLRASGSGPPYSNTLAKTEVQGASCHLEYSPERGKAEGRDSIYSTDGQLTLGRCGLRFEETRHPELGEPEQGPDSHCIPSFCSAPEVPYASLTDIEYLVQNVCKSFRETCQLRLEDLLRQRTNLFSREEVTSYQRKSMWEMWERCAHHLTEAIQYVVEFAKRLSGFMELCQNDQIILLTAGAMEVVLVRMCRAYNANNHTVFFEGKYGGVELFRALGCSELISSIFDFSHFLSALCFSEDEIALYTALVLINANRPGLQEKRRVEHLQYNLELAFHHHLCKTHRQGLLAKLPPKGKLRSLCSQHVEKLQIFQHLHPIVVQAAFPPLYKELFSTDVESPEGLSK
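Drosophila Schneider cells stably carrying a metallothionein-driven Gal4 DBD–ROR gamma fusion and a UAS-Photinus luciferase reporter were exposed to compound for 1 hr, then induced with copper sulfate (700 uM final) for 20 hr at ambient temperature before luminescence reading.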
IL-1B inflam inh – qHTS for Inhibitors of Inflammasome Signaling: IL-1-beta AlphaLISA Primary Screen | hit rate 4.7% among 360,000 | activity change, % at 57.5 µM | THP-1 LPS/ATP IL-1B secretion, AlphaLISA, 16 h; active compounds read low | AID 743279, 2014; in the data active = activity change below about -50%; inconclusive = mostly about -30% to -49%
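THP-1 cells pretreated 1 hr with compounds (up to 57.5 uM final), then stimulated with LPS (250 ng/mL final) plus ATP (1.25 mM final); secreted IL-1B measured by AlphaLISA after 16 hr, decreased signal indicating inhibition.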
TDP1 cell noCPT – qHTS for Inhibitors of human tyrosyl-DNA phosphodiesterase 1 (TDP1): qHTS in cells in absence of CPT | DT40 Tdp1-/- hTDP1 cells, no CPT, ATP luminescence, 48 h | Potency, µM (highest dose often 46.2 µM), without a hit: at the highest dose activity change, negative = growth inhibition, hits mostly inhibitors | hit rate 15% among 420,000 | AID 686978, 2013; note: potency is the fitted concentration of half-maximal effect; nearly all actives have a fitted effect of over 55% in size
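Growth of hTDP1-complemented DT40 Tdp1-knockout cells is measured by ATP luminescence after at least 48 hr compound exposure at 37 °C, with DMSO substituting for the 20 nM CPT used in the parallel screen.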
DT40 TDP1 CPT – qHTS for Inhibitors of human tyrosyl-DNA phosphodiesterase 1 (TDP1): qHTS in cells in presence of CPT. chicken DT40 Tdp1-/-;hTDP1 cells + 20 nM CPT, ATP luminescence, 48 h. Potency, µM (series often up to 46.2 µM), for the others: top-dose activity change, negative = growth inhibition, usual class: inhibitors. hit rate 12% among 420,000. AID 686979, 2013; note: potency is the fitted concentration of half-maximal effect; nearly all actives have a fitted effect of over 55% in size
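Chicken DT40 Tdp1-/- cells complemented with human TDP1, 400 cells/well, exposed to compounds plus 20 nM camptothecin for at least 48 h at 37 C; viability read as ATP content by CellTiter-Glo luminescence.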
Starred values were filed as active, the others as inactive; i = inactive; ? = inconclusive; . = no result shown; [ ] = remark or other dose. Shown are actives, neighbours in structure and some others; about 21% of the full set was active somewhere. Unless noted, calls come from the whole dose curve; as a rule, active = well fitted curve in the direction sought with a large enough effect; inconclusive = small, poorly fitted or top-dose-only effect, or another doubt; inactive = no such curve, though single readings can be large; an effect the other way counts as inactive or inconclusive. % is set by controls: 0 for no effect and ±100 for the full control effect.

SMILES | Gal4-VP16 FLuc | ELG1 repair inh | RORgamma inh | IL-1B inflam inh | TDP1 cell noCPT | DT40 TDP1 CPT
CCOc1ccc(S(=O)(=O)Nc2cccc(N(C)S(C)(=O)=O)c2)cc1 | -24% | -15% | 1% | 0 | 12µM* | 23µM*
Cc1nc(C(=O)Nc2cccc(Cl)c2)nn1-c1cc(OC(C)C)c(Cl)cc1Cl | -6%[0.365 µM] | -11% | 15% | -5 | ? | 16µM*
CCOc1ccc(-n2c(-c3ccccc3)c[nH]c2=S)cc1 | 5.6µM* | -1% | 2µM* | 23 | ? | ?
CC(Sc1ccccc1)C(=O)NNC(=O)c1ccncc1 (stereo not given) | . | 11% | . | -10 | 0% | 0%
CN(CC(=O)Nc1ccc(F)cc1)C(=O)c1ccc(OCc2ccccc2)cc1 | . | 13% | . | 5 | -10% | -24%
O=C(NC1CCCC1)C(C1CC1)n1c(-c2ccnc3ccccc23)nc2ccccc21 (stereo not given) | . | . | . | 58 | ? | ?
CCCNC(=O)NC(=O)CSc1nncs1 | -22% | 7% | 12% | -12 | -4% | -1%
O=C(Nc1cccc(F)c1)N1CC[C@@]2(CCCN(C(=O)c3cc(C(F)(F)F)cc(C(F)(F)F)c3)C2)C1 | 14% | . | 16% | . | -16% | 8%
CCCCOc1ccc(OC(=O)Nc2cc(Cl)ccc2OC)cc1 | 2% | -27% | 1% | 0 | 15µM* | 18µM*
O=[N+]([O-])c1c(NCc2ccccc2)cc(N2CCc3ccccc3C2)c2nonc12 | -12% | -18% | -31% | -5 | 21µM* | ?
O=C(c1ccc2c(=O)n3c(nc2c1)CCC3)N1CCN(S(=O)(=O)c2cccc(F)c2)CC1 | . | 3% | . | 23 | -21% | ?
CCOc1ccc(NC(=O)NCc2c(-n3cccc3)sc3c2CCCC3)cc1 | . | . | . | . | -15% | -4%
CC(C)(C)NC(=S)NNC(=O)c1ccccc1Cl | 1.4µM* | 8% | 0.45µM* | 34 | 10µM* | 15µM*
CCCNC(=O)C[C@H]1C[C@H]2c3cc(NC(=O)Nc4ccc(F)cc4)ccc3O[C@H]2[C@@H](CO)O1 | . | . | . | -6 | 2.3µM* | 1.8µM*
Cc1ccc(/C=C/C(=O)N2CCN(c3cccc(C(F)(F)F)c3)CC2)cc1 | -11% | 11% | ? | -6 | -7% | -18%
C[C@@]1(C(=O)O)NCCc2cc(O)c(O)cc21 | -5% | . | -28% | . | 11µM* | 11µM*
CN(Cc1ccccc1)C(=O)CNC(=O)C12CC3CC(CC(C3)C1)C2 | . | 7% | . | 9 | -13% | -19%
COc1ccc(-n2c(CCc3ccccc3)nnc2SCC(=O)NCc2ccccc2)cc1 | ? | ? | ? | -52* | ? | ?
COc1cccc(S(=O)(=O)Nc2ccc3c(c2)[C@@H]2C[C@H](CC(=O)NCCc4ccccc4)O[C@H](CO)[C@@H]2O3)c1 | . | . | . | -13 | 16µM* | 23µM*
COc1cccc(N2CCN(C(=O)CCNS(=O)(=O)c3ccc(F)c(F)c3)CC2)c1 | . | ? | . | 25 | ? | ?
Cc1cccc(Nc2nc(C)cc(C)n2)c1 | -7% | 30% | -5% | -4 | -12% | -5%
COc1cccc(/C=C/C(=C2/C(=O)N(c3ccccc3)N=C2C)c2ccccc2)c1OC | ? | 7.3µM* | -9% | -1 | -3% | 0%
COc1c(C)cc(S(=O)(=O)Nc2cccc(-c3ccc(N4CCOCC4)nn3)c2)c(C)c1C | . | . | . | . | ? | 23µM*
O=C(C[C@@H]1C/C=C/CC[C@H](Cc2ccc(F)cc2)C(=O)OCCNC1=O)N[C@H](CO)Cc1ccccc1 | . | ? | . | -6 | 12µM* | 21µM*
O=C(CC(O)CCc1ccccc1)c1ccc(O)cc1 (stereo not given) | . | ? | . | -3 | -21% | -18%
SMILES | Gal4-VP16 FLuc | ELG1 repair inh | RORgamma inh | IL-1B inflam inh | TDP1 cell noCPT | DT40 TDP1 CPT
CCOc1ccccc1NC(=O)CSc1nc2c(oc3ccccc32)c(=O)n1Cc1ccco1 | . | . | . | . | 21µM* | 16µM*
CSc1ccc(CNC(=O)Cc2ccc(NC(=O)C3=C(C)OCCS3)cc2)cc1 | -21% | ? | ? | 23 | 2.9µM* | 2.9µM*
COC(=O)[C@]1(CC(C)C)N[C@H](c2ccc(-c3ccccc3)cc2)[C@@H]2C(=O)N(C)C(=O)[C@@H]21 | . | -8% | . | -19 | ? | ?
O=C(CCl)N1N=C(c2ccco2)CC1c1cccs1 (stereo not given) | 16µM* | ? | 10µM* | -105* | 1.8µM* | 2.1µM*
COc1ccc(NC(=O)CN(C)CC(=O)c2[nH]c(C)c(C(C)=O)c2C)cc1 | . | -9% | . | 11 | ? | ?
COc1ccc(CN(Cc2ccco2)C(=O)c2ccccc2F)cc1 | . | . | . | . | 16µM* | 16µM*
CCOc1ccc(NC(=O)Cn2c(=O)n(Cc3ccc4c(c3)OCO4)c(=O)c3ccc(C(=O)NC4CCCCC4)cc32)cc1 | . | . | . | . | 4.6µM* | 2.6µM*
COc1ccc(NCc2cc(=O)[nH]c3ccccc23)cc1 | -4% | -19% | -30% | -24 | -20% | -3%
C[C@@H]1CN([C@H](C)CO)C(=O)CCCn2nncc2CO[C@H]1CN(C)Cc1ccc(O)cc1 | . | . | . | -16 | 6% | 6%
CC(C)N(CCNC(=O)COc1ccc2oc3c(c2c1)CCCC3)C(C)C | 4% | 9% | 7% | -77* | 23µM* | ?
CN(C)c1cccc(C(=O)NNC(=O)CSc2ccccc2)c1 | -9% | ? | -9% | -12 | 2% | 12%
Cc1ccc(-n2ncc3c(N4CCCCC4)ncnc32)cc1Cl | . | . | . | . | ? | -19%
O=C(c1ccccc1)c1ccc2nc(N3CCN(c4ccccc4)CC3)c3nncn3c2c1 | . | . | . | . | 6.5µM* | 4.6µM*
COC(=O)C(C)n1nnc2sc(-c3ccccc3)cc2c1=O (stereo not given) | -27% | ? | -37% | -9 | 18µM* | ?

Screening data from PubChem BioAssay.
